System: Vero E6 infected with SARS-CoV-2
Assay: inhibition of SARS-CoV-2 cytopathic effect; higher = more antiviral protection, active = above 15
Conditions: 48 h

Measured: inhibition of SARS-CoV-2 cytopathic effect

CCCNC(C)(C)COC(=O)c1ccccc1 [meprylcaine]
inactive: 1 nM 2.21% | 8.33 nM -2.34% | 100 nM -2.33% | 833.33 nM -1.75% | 10000 nM -5.76%

O=C1Nc2ccc(Cl)cc2[C@@](C#CC2CC2)(C(F)(F)F)O1 [efavirenz]
inactive: 1 nM -5.64% | 8.33 nM -1.07% | 100 nM 0% | 833.33 nM -0.49% | 10000 nM -1.92%

CO[C@H]1CC=C2CCN3CCC4=C(CC(=O)OC4)[C@]23C1
inactive: 1 nM 1.56% | 8.33 nM -0.91% | 100 nM 1.32% | 833.33 nM 0.73% | 10000 nM 1.37%

C[C@@H]1C[C@H]2[C@@H]3CCC4=CC(=O)C=C[C@]4(C)[C@@]3(Cl)[C@@H](O)C[C@]2(C)[C@@]1(OC(=O)c1ccco1)C(=O)CCl
inactive: 1 nM -0.2% | 8.33 nM -2.64% | 100 nM -2.34% | 833.33 nM -2.86% | 10000 nM 3.12%

CN1Cc2c(N)cccc2C(c2ccccc2)C1 (stereo not given) [nomifensine]
inactive: 1 nM 0.22% | 8.33 nM 1.01% | 100 nM 2.41% | 833.33 nM 1.13% | 10000 nM 0.73%

Oc1ccc(Cl)cc1 [parachlorophenol]
inactive: 1 nM 1.78% | 8.33 nM -0.13% | 100 nM 1.68% | 833.33 nM 2.25% | 10000 nM -1.37%

CN1CCN(c2ccc(/C=C(\C#N)c3ccccc3Br)cc2)CC1
inactive: 1 nM 2.51% | 8.33 nM -1.94% | 100 nM -3.13% | 833.33 nM -2.26% | 10000 nM -2.17%

COc1cc2cc(c1Cl)N(C)C(=O)C[C@H](OC(=O)C(C)C)[C@]1(C)O[C@@H]1[C@H](C)[C@@H]1C[C@@](O)(NC(=O)O1)[C@H](OC)/C=C/C=C(\C)C2 [ansamitocin-p-3]
inactive: 1 nM 2.87% | 8.33 nM -1.3% | 100 nM -3.14% | 833.33 nM -0.53% | 10000 nM 0.75%

C/C(=N\NC(=S)N1CCC1)c1ccccn1
inactive: 1 nM 0.2% | 8.33 nM 0.91% | 100 nM 2.65% | 833.33 nM -1.1%
active: 10000 nM 20.1%

COc1cc(NC(=O)c2ccccn2)ccc1Cl
inactive: 1 nM -0.99% | 8.33 nM -1.87% | 100 nM 1.63% | 833.33 nM 2.18% | 10000 nM 1.18%

CNC(=O)c1ccccc1Sc1ccc2c(/C=C/c3ccccn3)n[nH]c2c1 [axitinib]
inactive: 1 nM -0.21% | 8.33 nM -0.79% | 100 nM 0.55% | 833.33 nM 2.32% | 10000 nM 0.23%

CC1CCC(NC(=O)N(CCCl)N=O)CC1 (stereo not given) [semustine]
inactive: 1 nM 1.43% | 8.33 nM 1.15% | 100 nM -3.63% | 833.33 nM -1.54% | 10000 nM 0.45%

COC(=O)[C@@]12OC[C@]34[C@H]([C@@H](O)[C@@H]1O)[C@@]1(C)CC(=O)C(O)=C(C)[C@@H]1C[C@H]3OC(=O)[C@H](OC(=O)/C=C(\C)C(C)C)[C@@H]24 [bruceantin]
inactive: 1 nM 1.48% | 8.33 nM 1.92% | 833.33 nM 4.61% | 10000 nM -16.1%
active: 100 nM 26.8%

CS(=O)(=O)OCCCCOS(C)(=O)=O [busulfan]
inactive: 1 nM -2.94% | 8.33 nM -4.62% | 100 nM -3.55% | 833.33 nM -3.78% | 10000 nM -4.14%

COc1ccc(O)c(C(C)(C)C)c1.COc1ccc(O)cc1C(C)(C)C [butylated-hydroxyanisole]
inactive: 1 nM -2.13% | 8.33 nM -2.11% | 100 nM -2.79% | 833.33 nM 0.85% | 10000 nM -1.88%

Nc1nc2ccc(Cl)cc2c2nc(-c3ccco3)nn12
inactive: 1 nM 3.02% | 8.33 nM 1.43% | 100 nM -1.65% | 833.33 nM -3.37% | 10000 nM 1.46%

CNc1nc(-c2ccc3c(N)n[nH]c3c2)cc(N2C[C@@H](C(=O)NC3CCCCC3)CC[C@H]2C)n1
inactive: 1 nM 2.6% | 8.33 nM 3.93% | 100 nM 1.23% | 833.33 nM 0.1% | 10000 nM -5.35%

NC/C(=C/F)CCc1ccc(F)cc1 [mofegiline]
inactive: 1 nM 3.65% | 8.33 nM 2.09% | 100 nM 1.29% | 833.33 nM -1.58% | 10000 nM -3.87%

COCC(=O)Nc1c(I)c(C(=O)NCC(O)CO)c(I)c(C(=O)N(C)CC(O)CO)c1I (stereo not given) [iopromide]
inactive: 1 nM -2.42% | 8.33 nM -1.91% | 100 nM -0.01% | 833.33 nM -0.15% | 10000 nM 0.66%

— the supplement of paper PMC13380429
